Compound activity from PubChem BioAssay.
mHTT CaM bind: disrupts binding of mutant huntingtin to calmodulin. 190,000 compounds, 3.6% hits. P42858. AlphaScreen His-mHTT/GST-CaM binding, luminescence. AID 1671202. inhibition, % at 15 µM
Target sequence (P42858 whole entry, looked up, change not shown): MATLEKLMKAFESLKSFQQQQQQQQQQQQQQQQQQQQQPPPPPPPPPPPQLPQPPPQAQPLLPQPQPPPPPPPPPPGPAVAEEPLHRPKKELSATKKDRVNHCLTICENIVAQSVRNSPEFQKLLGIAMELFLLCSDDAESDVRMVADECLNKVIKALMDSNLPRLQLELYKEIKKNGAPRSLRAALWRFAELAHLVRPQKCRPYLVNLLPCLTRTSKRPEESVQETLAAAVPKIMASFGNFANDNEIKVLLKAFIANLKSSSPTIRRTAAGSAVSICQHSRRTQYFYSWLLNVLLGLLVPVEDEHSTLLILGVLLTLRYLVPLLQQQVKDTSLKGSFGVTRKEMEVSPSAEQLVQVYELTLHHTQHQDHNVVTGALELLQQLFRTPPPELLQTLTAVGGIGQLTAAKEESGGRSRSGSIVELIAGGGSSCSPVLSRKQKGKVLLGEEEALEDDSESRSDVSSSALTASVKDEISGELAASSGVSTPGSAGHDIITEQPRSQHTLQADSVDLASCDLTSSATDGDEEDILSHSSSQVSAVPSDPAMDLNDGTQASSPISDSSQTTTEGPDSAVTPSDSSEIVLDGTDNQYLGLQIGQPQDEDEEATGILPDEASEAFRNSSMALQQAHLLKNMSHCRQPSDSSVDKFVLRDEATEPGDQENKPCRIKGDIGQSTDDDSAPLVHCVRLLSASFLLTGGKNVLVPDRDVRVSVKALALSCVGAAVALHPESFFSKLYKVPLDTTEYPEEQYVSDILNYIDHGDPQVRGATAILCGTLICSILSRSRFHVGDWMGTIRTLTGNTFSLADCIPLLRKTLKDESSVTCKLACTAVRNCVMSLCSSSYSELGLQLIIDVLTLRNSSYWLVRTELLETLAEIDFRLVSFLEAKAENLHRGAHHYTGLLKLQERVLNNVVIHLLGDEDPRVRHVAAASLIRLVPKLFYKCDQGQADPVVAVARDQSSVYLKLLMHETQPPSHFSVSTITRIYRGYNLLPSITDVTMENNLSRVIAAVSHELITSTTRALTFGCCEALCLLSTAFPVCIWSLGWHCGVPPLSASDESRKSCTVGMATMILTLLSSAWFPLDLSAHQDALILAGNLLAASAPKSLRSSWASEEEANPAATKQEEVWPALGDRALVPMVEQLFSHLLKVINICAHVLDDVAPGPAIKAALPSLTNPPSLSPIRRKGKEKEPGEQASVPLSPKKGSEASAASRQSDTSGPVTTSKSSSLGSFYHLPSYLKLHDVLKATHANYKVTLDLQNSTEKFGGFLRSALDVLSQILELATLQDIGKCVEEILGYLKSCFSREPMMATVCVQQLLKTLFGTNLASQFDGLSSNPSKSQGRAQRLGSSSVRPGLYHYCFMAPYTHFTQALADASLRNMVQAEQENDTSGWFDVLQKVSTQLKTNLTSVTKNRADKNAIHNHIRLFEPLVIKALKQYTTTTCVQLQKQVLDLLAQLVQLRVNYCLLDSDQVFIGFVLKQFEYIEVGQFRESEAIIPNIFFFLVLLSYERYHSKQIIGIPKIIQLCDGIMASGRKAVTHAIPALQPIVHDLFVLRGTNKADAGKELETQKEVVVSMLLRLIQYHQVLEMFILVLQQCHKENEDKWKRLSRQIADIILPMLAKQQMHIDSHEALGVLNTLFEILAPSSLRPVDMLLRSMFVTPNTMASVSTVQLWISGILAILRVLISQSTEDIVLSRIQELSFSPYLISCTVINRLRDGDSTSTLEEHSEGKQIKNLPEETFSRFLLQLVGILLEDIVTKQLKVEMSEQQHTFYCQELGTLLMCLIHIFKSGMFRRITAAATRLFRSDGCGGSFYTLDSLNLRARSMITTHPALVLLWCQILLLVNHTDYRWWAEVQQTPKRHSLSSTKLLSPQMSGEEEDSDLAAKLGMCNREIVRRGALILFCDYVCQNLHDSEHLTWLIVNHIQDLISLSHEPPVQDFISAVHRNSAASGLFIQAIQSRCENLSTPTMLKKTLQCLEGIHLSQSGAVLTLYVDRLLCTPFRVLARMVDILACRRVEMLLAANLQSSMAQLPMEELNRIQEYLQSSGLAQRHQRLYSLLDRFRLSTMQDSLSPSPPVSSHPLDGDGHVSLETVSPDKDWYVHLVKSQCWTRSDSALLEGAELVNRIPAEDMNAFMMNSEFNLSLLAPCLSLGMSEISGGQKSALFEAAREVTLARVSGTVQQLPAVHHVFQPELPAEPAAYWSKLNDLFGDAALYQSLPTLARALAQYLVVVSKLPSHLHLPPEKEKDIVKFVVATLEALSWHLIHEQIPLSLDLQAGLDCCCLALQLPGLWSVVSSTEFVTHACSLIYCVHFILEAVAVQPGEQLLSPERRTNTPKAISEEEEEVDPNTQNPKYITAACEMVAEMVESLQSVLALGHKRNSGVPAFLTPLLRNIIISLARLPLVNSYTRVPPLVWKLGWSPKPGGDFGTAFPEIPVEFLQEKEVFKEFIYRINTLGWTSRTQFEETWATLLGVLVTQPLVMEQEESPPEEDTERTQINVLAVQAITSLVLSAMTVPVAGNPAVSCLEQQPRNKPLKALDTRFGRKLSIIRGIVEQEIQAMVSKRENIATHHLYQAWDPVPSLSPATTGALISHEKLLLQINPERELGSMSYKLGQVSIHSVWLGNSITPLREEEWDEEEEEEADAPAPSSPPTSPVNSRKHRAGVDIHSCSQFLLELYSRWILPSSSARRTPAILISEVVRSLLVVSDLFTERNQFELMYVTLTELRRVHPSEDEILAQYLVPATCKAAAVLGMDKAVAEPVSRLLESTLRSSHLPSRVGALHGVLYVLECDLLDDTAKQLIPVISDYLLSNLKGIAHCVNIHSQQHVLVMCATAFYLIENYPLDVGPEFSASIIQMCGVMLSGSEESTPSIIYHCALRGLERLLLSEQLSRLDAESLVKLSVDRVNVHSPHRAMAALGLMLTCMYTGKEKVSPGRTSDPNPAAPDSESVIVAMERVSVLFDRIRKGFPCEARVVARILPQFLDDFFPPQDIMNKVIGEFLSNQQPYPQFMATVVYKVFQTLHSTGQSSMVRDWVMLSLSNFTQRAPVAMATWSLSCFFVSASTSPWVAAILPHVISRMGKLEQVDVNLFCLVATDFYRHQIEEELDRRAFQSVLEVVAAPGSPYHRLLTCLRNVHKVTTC
Pf apPOL inh: Pf-apPOL DNA polymerase inhibition; 210,000 compounds, 0.25% hits; Recombinant Pf-apPOL, molecular beacon fluorescence, 1.5 h; inhibition, % at 10 µM
Numbers stand for hits; i = inactive; nt = no result given; + = active, no number. Sampled rows, rich in hits. Any-hit rate of the full collection: about 3.5%. No stated cut-off is given here; in the data, active means inhibition above about 50%; inactive means the rest.

SMILES	mHTT CaM bind	Pf apPOL inh
COc1cc(/C=C2/C(=O)ON=C2C)ccc1OCCc1ccccc1	i	i
Cc1ccc(C2=NN(C(=O)CN3CCOCC3)C(c3cc(C)ccc3C)C2)c(C)c1 (centres undefined)	65	i
Cc1nc2cccc(-c3cc(-c4ccccc4O)[nH]n3)c2o1	67.0	i
CC1=CC(=O)C=C(C)C1=NOC(=O)/C=C/c1ccccc1	100	i
Cc1coc2c(I)c3oc(=O)cc(C)c3cc12	i	i
Cc1ccsc1C1C2=C(CC(C)(C)CC2=O)Nc2ncnn21 (centres undefined)	87.3	i
Cc1ccc(/C=C2\Sc3ccccc3N(CC(=O)NCc3ccccn3)C2=O)cc1	80	i
COc1ccccc1/C=C/CN1CCN(c2ccccc2)CC1	i	i
COCCN1CC2=C(C1=O)C(c1cc(C)c(C)cc1C)NC(=O)N2C (centres undefined)	i	i
CSc1ccccc1C(=O)N1CCC(Cn2nc(C)cc2C)CC1	i	i
COc1ccccc1C(=O)O/N=C1\C=C(C(C)C)C(=O)C=C1C	+	i
COc1ccccc1CNc1nc(-c2ccccc2F)nc2ccccc12	i	i
O=C(Nc1ccc2snnc2c1)N1CCN(c2ccccn2)CC1	i	i
CC(=O)N1N=C(c2ccc([N+](=O)[O-])cc2)CC1c1ccccc1 (centres undefined)	i	i
Cc1cccc(NCN2C(=O)S/C(=C\c3ccc(F)cc3)C2=O)c1	55	i
O=C(Nc1ccccc1C(=O)O)c1ccccc1	i	i
COC(=O)[C@@H]1N2C(=O)[C@@H](NC(=O)COc3ccccc3)[C@H]2SC1(C)C	i	i
CNc1ccc(Cl)c2c1C(=O)c1ccccc1C2=O	77	i
O=C(Cc1ccccc1)Nc1ccccc1C(=O)N1CCCC1	i	i
COc1ccc(/C=C2\CCC(C3CCCC3)C2=O)cc1 (centres undefined)	i	i
Cc1ccsc1/C=C1\SC(c2ccccc2)=NC1=O	i	i
COc1cccc2c1OC(c1cccc(Cl)c1)N1N=C(c3ccco3)CC21 (centres undefined)	i	i
CC1Cc2cc(-c3cc(CNC(=O)c4cccs4)no3)ccc2O1 (centres undefined)	i	i
Cc1ccc2nc(/C(C#N)=C/c3ccc(-c4ccc5c(c4)C(=O)NC5=O)o3)[nH]c2c1	68	i
CCOc1cccc2cc(C(=O)Nc3nnc(-c4ccno4)o3)oc12	i	79
SMILES	mHTT CaM bind	Pf apPOL inh
CC(=O)N1CCc2[nH]c3ccc(C(=O)NCc4ccc(N5CCOCC5)cc4)cc3c2C1	56	i
CN1CCN(c2ccccc2C=C(C#N)S(C)(=O)=O)CC1	nt	i
O=C(NCc1cccnc1)C1CCN(c2nnc(-c3ccccc3)o2)CC1	i	i
O=C(NCC1CCN(C(=O)c2ccccc2F)CC1)c1ccsc1	i	i
Cc1ccc(-n2nc3c(c2NC(=O)c2ccco2)CSC3)c(C)c1	52	i
Cc1ccc(C(=O)N2Cc3ccccc3CC2C(=O)O)cc1 (centres undefined)	53	i
CC1=NN(c2cc(C)nc(-c3ccccc3O)n2)C(=O)C1	56.2	i
CCCCNC(=O)C(C)C1CCN(S(=O)(=O)c2c(C)noc2C)CC1 (centres undefined)	i	i
CN(C)c1ncccc1NC(=O)c1ccc(F)cc1	i	i
CCn1cnnc1C1CCCCN1C(=O)CCc1c[nH]c2ccccc12 (centres undefined)	56	i
Cc1cc(N2CCCCC2)c(F)cc1[N+](=O)[O-]	i	i
COc1cccc(-n2ccnc2N2CCN(C(=O)c3ccc(F)c(F)c3)CC2)c1	54	i
S=c1[nH]nc(-c2ccccn2)n1/N=C/C=C/c1ccco1	+	nt
Cc1cc2[nH]c(C(=O)Nc3cccc(F)c3C)c(CN3CCOCC3)c2s1	i	i
CC1CCN(C(=O)c2c[nH]c3ccc(S(=O)(=O)N4CCc5ccccc54)cc3c2=O)CC1	i	i
O=C1CC(c2ccccc2Cl)CC2=C1C(c1ccc(F)cc1)Nc1ccccc1N2 (centres undefined)	57	i
CNC(=O)c1cc(Nc2nnc(-c3ccc(C)cc3)c3ccccc23)ccc1OC	72	i
CCOc1ccc2nc(C)cc(Nc3ccc(N4CCOCC4)cc3)c2c1	i	i
Cc1ccc(C2CC(c3ccc(F)c(Br)c3)n3nnnc3N2)cc1 (centres undefined)	61.0	i
COc1cc(/C=C2\C(=O)N(c3ccc(C(=O)O)cc3)N=C2C(F)(F)F)ccc1OCC(C)C	74	i
COC(=O)Oc1c(Br)cc2oc(=O)sc2c1[N+](=O)[O-]	86	i
CC(NCC(O)Cn1c2ccccc2c2ccccc21)C(=O)O (centres undefined)	i	i
Cc1cc(C)cc(C(=O)Nc2c3c(nn2-c2ccccc2C)CSC3)c1	i	i
O=C(CN(C1CCCCC1)S(=O)(=O)c1ccccc1)N1CCCCCC1	i	i
Cc1ccc(C(=O)NC2CCCN(c3cc(N(C)C)ncn3)C2)cn1 (centres undefined)	i	i
SMILES	mHTT CaM bind	Pf apPOL inh
COc1cc(C2NC(=O)NC(C)=C2C(=O)Nc2ccc(F)c(F)c2)ccc1O (centres undefined)	i	i
CCN1C(=O)C2(SCCN2C(=O)c2cccc(F)c2)c2cc(F)ccc21 (centres undefined)	56	i
Cc1cccc([C@H]2[C@@H]3C=CC(C)C[C@@H]3C(=O)N2Cc2ccccc2)c1 (some centres undefined)	66.5	i
Cc1ccccc1-c1cc2c(c3c1ccn3C)C1CCC2C1 (centres undefined)	i	i
NC(=O)C1CCCN(CC2CCCCC2)C1 (centres undefined)	i	i
CCN(CC)S(=O)(=O)c1ccc(OC)c(NC(=O)c2c(-c3ccccc3)noc2C)c1	i	i
CC(C)CC1C(=O)N(Cc2cn(CCC3OCCCO3)nn2)CCS(=O)(=O)N1Cc1ccc(-c2cccc(N(C)C)c2)cc1 (centres undefined)	69.3	i
Cc1ccccc1-n1c(=O)n(CC(C)C)c(=O)c2c1ncn2Cc1ccc(F)cc1	75	i
COc1cccc(C=C2Oc3cc(OCC(C)=O)ccc3C2=O)c1OC	i	i
CC(C)(C)NC(=O)/C(=C1\Nc2ccc([N+](=O)[O-])cc2N1)[N+](=O)[O-]	i	i
O=C1C(=CC2CC=CCC2)Cc2ccccc21 (centres undefined)	nt	i
Cn1cc(Cl)c(C=C(C#N)S(=O)(=O)c2ccccn2)n1	nt	i
O=C1C(=Cc2ccco2)Oc2cc(OCC=Cc3ccccc3)ccc21	i	i
COc1ccc(C2=NC3(CCCCC3)N(CC(=O)Nc3ccc(F)c(Cl)c3)C2=O)cc1	100	i
COc1ccc(NC(=O)Cc2cn(C)c3ccccc23)cc1Cl	i	i
Oc1ccc(Br)cc1/C=N/n1cnnc1	i	nt
Cc1ccc2[nH]cc(CCN3CC(C(=O)Nc4ccccc4Cl)CC3=O)c2c1 (centres undefined)	i	i
CC(=O)c1c(C(C)=O)c(C)n(-c2cc(Br)ccc2O)c1C	i	i
COc1ccc(C2CC(=O)C3=C(C2)Nc2ccccc2NC3c2cc(Cl)c(O)c(OC)c2)cc1 (centres undefined)	i	i
COc1ccccc1-c1[nH]ncc1CN1CCC(N(C)C)C(CO)C1 (centres undefined)	i	i
CC(=O)N1CCN(CC(=O)N2N=C(c3ccccc3)CC2c2ccccc2)CC1 (centres undefined)	i	i
CN(C)CCNC(=O)C1CCN(c2nc3ccccc3o2)CC1	i	i
COc1ccc(Cl)cc1NC(=O)CSc1ccc(-n2ccnc2)nn1	i	i
